Our source for the growth values is PubChem BioAssay (NCI).

Test systems include T-47D breast; BT-549 breast; MDA-MB-435 melanoma; SW-620 colon; MCF7 breast; HCT-116 colon; HCC-2998 colon; KM12 colon.
Test in all cases: NCI-60 one-dose screen, 48 h (100 = growth as untreated, 0 = no growth, -100 = all killed)
Common to all, as to conditions: 10 µM unless noted

Compounds without any hit were thinned out: in the full panel of roughly 83,000, 20% have a hit.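 How to read the values: 0–100, growth inhibition (40 = 60% inhibited); 0, no net growth; -100 to 0, cell death (-40 = 40% of starting cells died; -100 = all dead).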 A number with no mark means an inactive call. Active and inactive are the calls of the source. Rule for the calls: active = growth percent below 10; inactive = the rest.

As to `COc1cc(NC(=O)c2cc3ccccc3nc2Nc2ccc(F)cc2)cc(OC)c1OC`, the growth with T-47D breast was 22.1%; with BT-549 breast it was 30.7%; in the experiment on MDA-MB-435 melanoma it was 27%; with SW-620 colon it was 54.4%; in the experiment on MCF7 breast, 24.2%; in the experiment on HCT-116 colon, 35.8%. In addition, the growth in the experiment on HCC-2998 colon was 65.9%; with KM12 colon it was 42.7%.
In the case of `Cc1cc(Nc2nc(-c3ccc(F)cc3)nc3ccccc23)n[nH]1`, the growth in the experiment on T-47D breast was 29.3%; in the experiment on BT-549 breast it was 72.9%; in the experiment on MDA-MB-435 melanoma it was 31.2%; in the experiment with SW-620 colon, 48.8%; in the experiment with MCF7 breast it was 23.8%; with HCT-116 colon it was 28.5%. The growth in the experiment with HCC-2998 colon was 67.3%; in the experiment with KM12 colon, 14.8%.
In the case of `COC1=CC(c2ccc[nH]2)=N/C1=C\c1[nH]c(C)c(C(=O)CCCCC(=O)NCc2ccccc2)c1C`, the growth in the experiment on T-47D breast is 50.5%; in the experiment with BT-549 breast, 21.5%; in the experiment with MDA-MB-435 melanoma, -20% (active); in the experiment on SW-620 colon, -96.7% (active); in the experiment with MCF7 breast, -100% (active); with HCT-116 colon, -83.1% (active). Also, the growth is 57.8% in the experiment with HCC-2998 colon and -25.2% (active) in the experiment with KM12 colon.
Consider `O=C(Nc1ccc(OCc2nnc(-c3ccc(Cl)cc3)o2)c(F)c1)Nc1ccc(Cl)c(Cl)c1`, for which the growth in the experiment with T-47D breast is 55.8%; in the experiment on BT-549 breast it was 93.6%; in the experiment with MDA-MB-435 melanoma it was 73.1%; in the experiment with SW-620 colon it was 47%; with MCF7 breast, 50.3%; with HCT-116 colon it was 29.7%. The growth in the experiment with HCC-2998 colon is 85.4%; in the experiment with KM12 colon, 53.7%.
As to `Cc1ccc(S(=O)(=O)N2CCC(C(=O)Nc3ccc(F)cc3F)CC2)cc1`, the growth in the experiment on T-47D breast was 88.8%; with BT-549 breast it was 96.9%; with MDA-MB-435 melanoma, 95%; in the experiment on SW-620 colon, 103%; with MCF7 breast, 93.2%; in the experiment with HCT-116 colon, 101%. Further, the growth in the experiment with KM12 colon was 109%.
In the case of `CC(C)CCN(CCCNc1c2c(nc3ccccc13)CCCC2)CCC(C)C`, the growth in the experiment on T-47D breast was 98.8%; with BT-549 breast, 91.3%; in the experiment with MDA-MB-435 melanoma it was 89.3%; in the experiment with SW-620 colon, 79.9%; in the experiment on MCF7 breast, 69.9%; with HCC-2998 colon it was 69.7%. Further, in the experiment with KM12 colon, the growth is 105%.
On to `CC(C)(C)c1ccc(S(=O)(=O)Oc2ccc3c4c(c(=O)oc3c2)CCCCC4)cc1`, for which the growth with T-47D breast is 45.9%; with BT-549 breast, 46.6%; with MDA-MB-435 melanoma, 11.9%; in the experiment with SW-620 colon, 55.2%; in the experiment on MCF7 breast, 32.3%; in the experiment with HCC-2998 colon it was 74.5%. Besides, the growth in the experiment with KM12 colon was 55.1%.
Consider `O=C1CCCCC=C1C[N+](=O)[O-]`, for which the growth in the experiment with T-47D breast is 70.3%; in the experiment with BT-549 breast, 97.2%; in the experiment on MDA-MB-435 melanoma, 92.9%; with SW-620 colon, 39.6%; in the experiment on MCF7 breast it was 84.4%; with HCT-116 colon, 62.5%. Moreover, the growth with KM12 colon is 105%.
`O=S(=O)(NCCNc1nccc(-c2c(-c3ccccc3)nc3sccn23)n1)c1ccc(O)cc1`: the growth in the experiment on T-47D breast was 41.2%; with BT-549 breast it was 48.9%; with MDA-MB-435 melanoma, 10.5%; with SW-620 colon, 30%; with MCF7 breast, 18.5%; in the experiment on HCC-2998 colon, 64.9%. Also, in the experiment with KM12 colon, the growth was 21.6%.
Regarding `NC(=O)c1c(NC(=O)c2ccc3c(c2)OCO3)sc2c1CCC(=O)C2`, the growth was -39.7% (active) in the experiment on T-47D breast; -6.08% (active) in the experiment with BT-549 breast; 2.97% (active) in the experiment on MDA-MB-435 melanoma; -10.8% (active) in the experiment on SW-620 colon; -7.93% (active) in the experiment with MCF7 breast; 12.5% in the experiment on HCC-2998 colon. Besides, in the experiment on KM12 colon, the growth was -20.6% (active).
Take `OCc1c(-c2ccccc2)nc2sccn12`: the growth with T-47D breast was 104%; in the experiment on BT-549 breast, 59.3%; in the experiment on MDA-MB-435 melanoma it was 114%; with SW-620 colon, 98.3%; in the experiment on MCF7 breast it was 103%; in the experiment with HCT-116 colon, 104%. The growth in the experiment on KM12 colon is 97.6%.
Turning to `CCCCCCc1nc2c(c(C)nn2-c2ccccc2)c2c1CCCCC2`, the growth with T-47D breast was 92.2%; in the experiment on BT-549 breast, 113%; in the experiment on MDA-MB-435 melanoma, 116%; in the experiment with SW-620 colon it was 101%; in the experiment with MCF7 breast, 107%; with HCC-2998 colon, 106%. Further, the growth in the experiment with KM12 colon was 108%.
With `CCCCOc1nc2c(C)cccc2cc1C1CNC(=O)c2ccccc2N1` (stereo unspecified), the growth with T-47D breast was 58.4%; with BT-549 breast, 74.5%; with MDA-MB-435 melanoma it was 4.51% (active); in the experiment with SW-620 colon it was 42.3%; with MCF7 breast, 15.8%; in the experiment with HCC-2998 colon, 101%. Moreover, the growth in the experiment on KM12 colon was 56.4%.
For `CC(C)(C)c1cn2cccc(C(=O)N3CCN(CC(=O)Nc4ccc(Cl)cc4C(=O)c4ccccc4Cl)CC3)c2n1`, the growth is 31.8% in the experiment on T-47D breast; -15.1% (active) in the experiment with BT-549 breast; 63.4% with MDA-MB-435 melanoma; 60.6% in the experiment with SW-620 colon; 43.8% in the experiment with MCF7 breast; 33.3% with HCT-116 colon. The growth with KM12 colon was 54.2%.
In the case of `Nc1cccc2c1CN(C1CCC(=O)NC1=O)C2=O` (stereo unspecified), the growth is 97.5% in the experiment with T-47D breast; 105% in the experiment with BT-549 breast; 101% in the experiment with MDA-MB-435 melanoma; 95.6% with SW-620 colon; 94.5% with MCF7 breast; 114% in the experiment on HCT-116 colon. In addition, the growth in the experiment on KM12 colon is 98.1%.
Consider `COc1ccc(OC)c(NC(=O)c2cc(S(=O)(=O)N3CCc4ccccc43)ccc2OC)c1`, for which the growth in the experiment on T-47D breast was 93.4%; with BT-549 breast it was 104%; in the experiment with MDA-MB-435 melanoma, 96.1%; with SW-620 colon, 96.7%; with MCF7 breast, 113%; in the experiment with HCT-116 colon it was 72.2%. For the same compound, in the experiment with KM12 colon, the growth was 111%.
Turning to `CN1C(=O)[C@H]2c3c1cccc3[C@@]13NC(=O)O[C@H]1[C@H](CCC3(C)C)C2(C)C`, the growth is 87.8% with T-47D breast; 102% with BT-549 breast; 102% in the experiment on MDA-MB-435 melanoma; 114% in the experiment on SW-620 colon; 99.7% in the experiment on MCF7 breast; 106% in the experiment on HCC-2998 colon. Further, the growth in the experiment on KM12 colon is 103%.
On to `COc1ccc(/C=C2\C(=O)N(C(=O)c3csc(NC(C)=O)n3)N=C2C)cc1`, for which the growth is 99.2% in the experiment with T-47D breast; 95.9% in the experiment on BT-549 breast; 106% in the experiment with MDA-MB-435 melanoma; 106% with SW-620 colon; 88.4% in the experiment with MCF7 breast; 103% in the experiment on HCC-2998 colon. In addition, the growth with KM12 colon was 102%.
Consider `CCC(=O)Nc1ccccc1C#C/C=C\C#Cc1ccccc1SC`, for which the growth was 57.2% in the experiment on T-47D breast; 71.6% in the experiment with BT-549 breast; -16.5% (active) in the experiment on MDA-MB-435 melanoma; 35.3% in the experiment on SW-620 colon; 62.2% with MCF7 breast; 41.6% in the experiment on HCT-116 colon. In addition, the growth in the experiment with KM12 colon is 43.5%.
For the compound `Clc1nc(Cl)c2ncn(C/C=C/Cn3cnc4c(Cl)nc(Cl)nc43)c2n1`, the growth in the experiment on T-47D breast was 38.2%; in the experiment with BT-549 breast, -33.3% (active); in the experiment with MDA-MB-435 melanoma, 98.3%; in the experiment on SW-620 colon, 45%; in the experiment with MCF7 breast, 38.3%; with HCT-116 colon, 33.3%. The growth in the experiment with KM12 colon was 78.7%.
Consider `Nc1nc(Cl)c2c(ncn2Cc2ccc(CCl)cc2)n1`, for which the growth in the experiment on T-47D breast is 90.2%; with BT-549 breast, 6.29% (active); in the experiment on MDA-MB-435 melanoma, 95.5%; with SW-620 colon, 93.3%; with MCF7 breast it was 72.5%; in the experiment with HCT-116 colon, 94.2%. Moreover, the growth in the experiment with KM12 colon is 94.3%.
Take `COc1cccc(/C=C2\SC(N3CCN(c4ccccn4)CC3)=NC2=O)c1`: the growth in the experiment with T-47D breast is 95%; in the experiment on BT-549 breast, 112%; with MDA-MB-435 melanoma it was 108%; in the experiment with SW-620 colon, 97.9%; in the experiment with MCF7 breast, 94.8%; in the experiment on HCC-2998 colon it was 99.4%. Besides, the growth with KM12 colon was 97.4%.
On to `c1ccc([P+](CCC[P+](c2ccccc2)(c2ccccc2)c2ccccc2)(c2ccccc2)c2ccccc2)cc1`, for which the growth with T-47D breast was 45.2%; in the experiment with BT-549 breast, 75.9%; with MDA-MB-435 melanoma, 38.6%; in the experiment on SW-620 colon it was 85.4%; in the experiment with MCF7 breast, 59%; in the experiment on HCC-2998 colon, 48.1%. Also, in the experiment on KM12 colon, the growth is 45.5%.
On to `O=c1oc2c([nH]c3ccc4ccccc4c32)c2ccccc12`, for which the growth is 77.5% with T-47D breast; 104% in the experiment with BT-549 breast; 105% in the experiment with MDA-MB-435 melanoma; 98.3% in the experiment on SW-620 colon; 73.7% with MCF7 breast; 102% in the experiment on HCT-116 colon. For the same compound, the growth in the experiment with KM12 colon was 106%.
As for `COc1ccc(C(=O)/C=C/c2ccc(/C=C/c3cc(OC)c(OC)c(OC)c3)cc2)cc1`, the growth in the experiment with T-47D breast was 43.4%; in the experiment with BT-549 breast, 41.6%; with MDA-MB-435 melanoma it was 41%; with SW-620 colon, 39.3%; in the experiment with MCF7 breast it was 30.6%; with HCC-2998 colon it was 94.1%. Moreover, the growth in the experiment on KM12 colon is 29.2%.
With `Cc1cc(Cl)ccc1OC(C)C(=O)Nc1nnc(C2CC2)s1` (stereo unspecified), the growth in the experiment on T-47D breast is 90.9%; with BT-549 breast it was 116%; with MDA-MB-435 melanoma, 102%; in the experiment on SW-620 colon, 103%; in the experiment on MCF7 breast, 112%; in the experiment with HCT-116 colon, 94.7%. The growth with KM12 colon was 107%.
For the compound `CCN(CC)c1cc(/C=C/c2ccc(OC)c(OC)c2)nc2cc(F)c(F)cc12`, the growth is 40.2% in the experiment with T-47D breast; 24.5% in the experiment on BT-549 breast; 100% in the experiment on MDA-MB-435 melanoma; 104% in the experiment with SW-620 colon; 65.3% in the experiment on MCF7 breast; 116% with HCC-2998 colon. Moreover, the growth in the experiment with KM12 colon is 103%.
Regarding `COc1ccc(-c2nnc(COc3ccc(NC(=O)Nc4ccc(Cl)c(C(F)(F)F)c4)cc3F)o2)cc1`, the growth with T-47D breast was 9.17% (active); with BT-549 breast, -2.18% (active); in the experiment with MDA-MB-435 melanoma, 4.03% (active); in the experiment on SW-620 colon, 9.95% (active); with MCF7 breast it was 2.31% (active); with HCT-116 colon, 4.43% (active). For the same compound, the growth is 13.8% with HCC-2998 colon and 4.64% (active) in the experiment on KM12 colon.
